# Compound activity deposited in PubChem BioAssay by National Center for Advancing Translational Sciences (NCATS).
# In the library only some 1.9% were active in any assay of this set; here they are far more common.
# NPSR antagonist: antagonists of human neuropeptide S receptor cAMP signaling; Potency, µM (titrated, usually from 38.3 µM), without a hit: top-dose activity change, negative = inhibition, actives largely listed as inhibitors; CHO-NPSR cells, cAMP TR-FRET, antagonist mode; 220,000 compounds, 1% hits; Q6W5P4; AID 1461; also: % is scaled to controls: 0 for no effect and ±100 for the full control effect; nearly all actives have a fitted effect of over 50% in size
# Target sequence (Q6W5P4 whole entry, looked up): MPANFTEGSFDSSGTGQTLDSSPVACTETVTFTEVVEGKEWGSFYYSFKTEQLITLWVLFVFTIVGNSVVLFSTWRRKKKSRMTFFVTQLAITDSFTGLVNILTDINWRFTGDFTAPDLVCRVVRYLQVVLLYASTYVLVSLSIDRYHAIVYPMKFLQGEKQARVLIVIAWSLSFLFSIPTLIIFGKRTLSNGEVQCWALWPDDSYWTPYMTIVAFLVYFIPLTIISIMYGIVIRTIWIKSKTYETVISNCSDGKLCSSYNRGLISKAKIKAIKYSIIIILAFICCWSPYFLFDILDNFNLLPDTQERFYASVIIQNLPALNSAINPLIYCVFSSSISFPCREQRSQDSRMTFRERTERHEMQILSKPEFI
# HttQ103 aggreg: inhibitors of mutant huntingtin aggregate formation in PC12 cells. PC12 HttQ103-GFP aggregates, Acumen cytometry, 40 h. Potency, µM (titrated, usually from 46.1 µM), without a hit: at the top dose activity change, negative = inhibition, most hits filed as inhibitors. 220,000 compounds, 1.1% hits. AID 1688; also: % is scaled to controls: 0 for no effect and ±100 for the full control effect; nearly all actives have a fitted effect of over 60% in size
#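 Aggregate formation scored by laser-scanning cytometer (488 excitation, 500–530 emission) in lysed PC12 cells expressing Q103-GFP after 100 nM tebufenozide induction; library tested in dose series, with ATPLite reagent added in the multiplex.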
# HTT cytoprotect: protects HTT-Q103 PC12 cells, measured by ATP. PC12 HTT-Q103 induced, cytoprotection, ATP luminescence, 40 h. Potency, µM (series often up to 56.4 µM), for inactives: cytoprotection (ATP increase), hits mostly activators. 230,000 compounds, 0.14% hits; also: % of control where 0% means no effect; nearly all actives have a fitted effect of over 45% in size
#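 PC12 cells stably carrying ecdysone-inducible Htt exon 1 (Q103)–GFP were induced with 100 nM tebufenozide (final) alongside library compounds in a dose series. Cytoprotection was scored as retained ATP by ATPlite luminescence.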
# IMPase Li cell: membrane-permeable IMPase blocker, potentiated with lithium | CHO-M1 cells, IP1 TR-FRET (IP-One), carbachol + lithium | Potency, µM (titrated, usually from 59.4 µM), for the others: at the top dose activity, negative = IMPase inhibition, most hits filed as inhibitors | 210,000 compounds, 0.35% hits | AID 1457;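 also: IP1 builds up when IMPase is blocked and the TR-FRET signal falls; plate controls were basal vehicle for no effect and high inhibitor control for full effect; nearly all actives have a fitted effect of over 50% in size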
#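 Readout is a homogeneous TR-FRET IP1 immunoassay (Ex 320, Em 665 and 620), where raised cytosolic IP1 lowers signal. Cells were CHO-M1 treated 30 min at 37C with test compounds plus a little lithium; AC50 values came from Hill-equation fitting.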
# ERK EGF inh: inhibitors of EGF-stimulated ERK signaling pathway; HEK293-V1b, EGF-stimulated phospho-ERK AlphaScreen; Potency, µM (top dose mostly 11.5 µM), for inactives: at the highest dose activity change, negative = inhibition, actives largely listed as inhibitors; 130,000 compounds, 0.41% hits;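 also: plate controls were stimulated vehicle wells for no effect and unstimulated vehicle basal for full effect; nearly all actives have a fitted effect of over 55% in size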
#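 Concentration-response of compounds against EGF-driven ERK phosphorylation in V1b-expressing HEK293 cells; 30 min preincubation, 5 min EGF, AlphaScreen detection; Normalized to DMSO basal and 25 nM EGF.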
# An asterisk follows results filed as active; u = inconclusive; x = no result shown; ! = a repeat was not active; [ ] = another dose, or the depositor's remark. Calls follow the shape of the dose curve; as a rule, active = well fitted curve in the direction sought with a large enough effect; inconclusive = small, poorly fitted or top-dose-only effect, or another doubt; inactive = no such curve, though single readings can be large; an effect the other way counts as inactive or inconclusive. Potency is read from the fitted curve at half-maximal effect.
SMILES,NPSR antagonist,HttQ103 aggreg,HTT cytoprotect,IMPase Li cell,ERK EGF inh
Oc1cccc(Nc2nc(O)c(/C=C3\C=Nc4ccccc43)s2)c1,u,-11%[9.22 µM],-13%[10 µM],x,u
CN(C)CCOC(c1ccccc1)c1ccccc1,11%,u,-51%,x,14µM*!
CCN(C(=O)c1ccc(C(C)(C)C)cc1)c1nnc(Cn2nnc3ccccc32)s1,u,6.3µM*,16%[10 µM],12%[38.3 µM],x
CCOC(=O)c1c(NC(=O)CSc2ncnc3ccccc23)sc(C(C)=O)c1C,10%,-22%,2.5µM*,9%,0%
O=C(c1ccc2c(c1)[nH]c(=S)n1c3ccccc3nc21)N1CCN(c2ncccn2)CC1,-7%[46.1 µM],3%,20%,7.1µM*,x
CC(=O)OC1COC(OC2C(O)C(C)OC(OC3C(OC4CCC5(C)C(CCC6(C)C5CC=C5C7CC(C)(C)CCC7(C(=O)O)CCC56C)C4(C)CO)OCC(O)C3O)C2O)C(O)C1OC(C)=O (centres undefined),u,-21%[9.22 µM],-38%[10 µM],10%,20µM*
N#CCCSc1ncnc2c1oc1ccccc12,u,u,-1%[0.074 µM],11µM*,x
COc1cc(C2CC(=O)Oc3ccc(O)cc32)cc(OC)c1OC (centres undefined),x,x,-107%,14%,x
COc1cc(CC(=O)Nc2ccc(Cl)c(C(F)(F)F)c2)cc(OC)c1OC,-17%,10µM*,22%[10 µM],5%,0%
CCc1ccc(CNC(=O)c2cc3c(C)nc4ccccc4c3o2)cc1,-16%[46.1 µM],10µM*,26%[10 µM],31%[38.3 µM],x
COC(=O)c1ccc(N/C(C)=C/C(=O)c2ccc(C)o2)cc1,1%[46.1 µM],4µM*,-7%,13%[38.3 µM],x
C1CSC2(N1)C1CC3CC(C1)CC2C3 (centres undefined),-2%[46.1 µM],x,1.6µM*,6%[38.3 µM],x
Cc1nc2ccccc2n1CC(=O)N1CC(=O)Nc2ccccc21,1%[46.1 µM],-10%,11%,9%[38.3 µM],x
Cn1c(=O)n(C)c2cc([N+](=O)[O-])c(N3CCN(S(=O)(=O)c4ccc(C(C)(C)C)cc4)CC3)cc21,17%[46.1 µM],13µM*,16%[10 µM],17%[38.3 µM],x
O=S(=O)(Nc1ccc2c(c1)OCCO2)c1cccs1,20%[46.1 µM],-13%,-20%[0.074 µM],18%[38.3 µM],x
CC(Nc1oc(-c2ccccc2)nc1-c1ccc(C(F)(F)F)cc1)c1ccccc1 (centres undefined),x,x,3%,2%,-8%
Nc1ccn([C@@H]2O[C@@H](CO)[C@@H](O)[C@H]2O)c(=O)n1,x,x,-63%[1.9 µM],x,x
Cc1ccc(NC(=S)NCCC2=CCCCC2)cc1,-10%,13µM*,-84%,12%,0%
Cc1ccc(N(C(=O)CCl)C(C(=O)NC2CCCCC2)c2cccnc2)cc1C (centres undefined),-59%,3.5µM*,-86%[10 µM],3%,6%
FC(F)(F)c1ccccc1-c1ccc2ncnc(NCc3cccnc3)c2c1,x,x,-85%,4%,x
COc1cc2c(cc1OC)C1CCC3=C([C@H](C)OC3=O)N1CC2 (some centres undefined),x,x,-35%,18%,0%
CC(=O)N[C@H]1C(O[C@@H]2O[C@H](C[C@@H](O)[C@H]3O[C@@H](N4CCC(=O)NC4=O)[C@H](O)[C@@H]3O)[C@H](O)[C@H](O)[C@H]2NC(=O)/C=C/CCCCCCCCCCC(C)C)OC(CO)[C@@H](O)[C@@H]1O (some centres undefined),x,x,-322%,8%,x
CN1/C(=C/C=N/n2cnnc2)C(C)(C)c2ccccc21,10%[46.1 µM],-11%,-6%[10 µM],14%[38.3 µM],x
CCOP(=O)(c1ccccc1)c1nc(-c2ccccc2C)oc1N1CCCCC1 (centres undefined),10µM*,u,-18%,15%[38.3 µM],x
Cc1ccc(Nc2c(-c3ccccn3)nc3cccc(C)n23)cc1,-51%,7.9µM*,-131%,17%,5%
SMILES,NPSR antagonist,HttQ103 aggreg,HTT cytoprotect,IMPase Li cell,ERK EGF inh
Cc1cc2oc(=O)cc(-c3ccccc3)c2c(C)c1-c1ccoc1,x,x,x,11%,x
Cc1[nH]c2ccccc2c1/C=C/C(=O)c1ccncc1,-11%,14%[9.22 µM],4µM*,x,-4%[57.5 µM]
COc1cc(/C=C2/SC(=O)NC2=O)ccc1Oc1ccc([N+](=O)[O-])cc1[N+](=O)[O-],13µM*,25%[9.22 µM],-17%[10 µM],x,-13%[57.5 µM]
c1ccc(Nc2ccccc2Nc2ccccn2)nc1,-23%[46.1 µM],4%,u,9%,9%
O=C(O/N=C\c1ccc(N2CCCCC2)c([N+](=O)[O-])c1)c1ccc(Cl)cc1Cl,-19%[46.1 µM],-28%,19%,3%[38.3 µM],x
COc1ccc(C(=O)C(CCC(CNC(C)(C)C)C(=O)c2ccc(OC)cc2)CNC(C)(C)C)cc1 (centres undefined),23%,18µM*,x,6%,1%
CN1/C(=C\C=N\NC(=O)c2ccccc2Br)C(C)(C)c2ccccc21,-3%,11µM*,-1%[10 µM],16%,u
COc1c2c(cc3c1C(CC(O)C(C)C)N(C)CC3)OCO2 (centres undefined),x,x,-26%,4%,-9%
CCCCC/C=C\C[C@@H](O)/C=C/C=C\CCC(=O)O,x,x,-31%,-5%,-5%
Cc1ccccc1CCN(C(=O)CN1C(=O)c2ccccc2S1(=O)=O)C(C(=O)NCC1CCCO1)c1ccncc1 (centres undefined),-20%[46.1 µM],16µM*,22%[10 µM],-3%,4%
NC(=O)n1c(O)c(C(=O)c2cccs2)c2cc(Cl)ccc21,x,11µM*,x,x,x
Cc1nc(C)c(C(=O)N/N=C/c2cc(Br)ccc2O)s1,4%,1.3µM*,-50%[10 µM],x,-2%[57.5 µM]
C[n+]1ccc(/C=C/c2ccccc2O)c2ccccc21,13µM*,u,-29%,41%,u
O=C(NNC(=O)c1cccs1)c1ccco1,-23%,-15%[9.22 µM],4%[10 µM],-5%,x
Cc1ccc(CN2CCc3c(OCc4ccc(F)cc4)cccc3C2=O)cc1,-35%,u,30%[10 µM],20%,11%
COc1ccccc1NS(=O)(=O)c1cccc(NC(=O)Nc2ccc(Cl)cc2)c1,u,u,-127%,24%,28µM*
O=C(O)[C@@H]1[C@@H](C(=O)NCc2ccncc2)[C@@H]2C=C[C@@H]1O2,x,x,-2%[10 µM],-3%,x
Cc1nn(-c2ccccc2)c2c1C(c1ccc([N+](=O)[O-])cc1)N1C(=N2)C(=O)Nc2ccccc21 (centres undefined),u,13µM*,-19%[10 µM],16%,-1%
C=Cc1ccccc1C=C,x,x,-1%,7%,x
COc1ccc(CNC(=O)c2cc3c(C)nc4ccccc4c3o2)c(OC)c1,u,4µM*,7%,14%[38.3 µM],x
CN(C)CCOC(c1ccccc1)c1ccccc1 (tested in a mixture with another compound),0%,8%,3.2µM*!,x,14%[57.5 µM]
NC(Cc1ccc(O)c(O)c1)C(=O)O (centres undefined),x,x,x,9%,u
